# HIV RNase H inh-1 – blocks HIV-1 RNase H cleavage of RNA/DNA duplex. 65,000 tested, 1.9% active. RT-RNase H RNA/DNA duplex cleavage, fluorescence. AID 565. inhibition, % at 10 µM. P04585; in the data active means inhibition above about 50%
# RmlC RmlD mix – mixture blocks RmlC and RmlD coupled enzyme activity; RmlC/RmlD coupled enzyme inhibition, 384-well mixture HTS; inhibition, % at 5.5 µM; 110,000 tested, 0.39% active; AID 1532; in the data active means inhibition above about 30%, passing the limit was not always enough
# HIV RNase H inh-2 – confirmation of HIV-1 reverse transcriptase RNase H inhibitors; shares compounds with HIV RNase H inh-1; Recombinant RT RNase H, fluorescent RNA/DNA duplex cleavage; inhibition, % at 10 µM; 1,000 tested, 39% active; AID 651; in the data active means inhibition above about 48%
# An asterisk follows results filed as active; ? = inconclusive; nt = not tested or not shown. This is one part of a sample in which hits are shown more often than they occur.
SMILES,HIV RNase H inh-1,RmlC RmlD mix,HIV RNase H inh-2
CCOc1ccc(-n2c(=O)c3c4c(sc3n(CC(=O)NCc3ccco3)c2=O)CCC4)cc1,57*,-10,87*
COc1ccc2c(C)cc(=O)oc2c1C,-10,-4,nt
Cc1ccc(OCc2nnc(NC(=O)c3ccco3)s2)c(C)c1,8,-8,nt
COc1ccc(C(=O)Nc2oc(-c3ccccc3)c(-c3ccccc3)c2C#N)cc1OC,62*,3,?
CN(C)CCOc1nc(-c2ccccc2)nc2c1oc1ccccc12,-16,-7,nt
Cc1ccc(-n2ncc3c(=O)n(CC(=O)N4CCCc5ccccc54)cnc32)cc1C,-4,11,nt
O=S(=O)(Nc1ccc2nc(-c3ccc(Br)o3)[nH]c2c1)c1ccccc1,45,17,nt
CN1CCC(N(C)C(=O)c2ccccc2Nc2ccc(SC(F)F)cc2)CC1,0,-12,nt
CCN(CC)CCC(c1ccc(N(C)C)cc1)c1c(O)cc(OC)cc1OC (stereo not drawn),nt,3,nt
COCCN(C(=O)c1cccc(OC)c1)c1nnc(-c2ccncc2)s1,-4,-36,nt
COc1ccc(OC)c(S(=O)(=O)Nc2ccc(O)c(Sc3ncn[nH]3)c2)c1,94*,5,60*
CC(C)COCC1CC2(CC(C)(c3csc(N)n3)OC2=O)C(=O)O1 (stereo not drawn),1,nt,nt
CCn1c(SCC(=O)Nc2oc(-c3ccccc3)c(-c3ccccc3)c2C#N)nnc1-c1ccco1,64*,12,14
CCOC(=O)N1CCC(Nc2c(NCCCOC)c(=O)c2=O)CC1,-11,62,nt
CC1Oc2ccccc2N(Cc2ccccc2Cl)C1=O (stereo not drawn),-26,5,nt
Cc1cc(NC(=O)CSc2nc(C3CC3)nc3sc4c(c23)CCC(C)C4)no1 (stereo not drawn),70*,4,97*
CCOC(=O)c1c(C)oc2c1c1c(c3ccccc32)OCN(Cc2ccccn2)C1,nt,-11,nt
COc1cccc(CNCc2ccc(SC)cc2)c1OC,nt,-12,nt
C=CCNc1nc(C2(C)CC3(CC(C)(C)OC3=O)C(=O)O2)cs1 (stereo not drawn),57*,3,24
N=C1C(c2nc3ccccc3c(=O)[nH]2)=C(O)CN1CCO,-5,3,nt
O=C(Nc1ccc2nc(-c3ccc(Br)o3)[nH]c2c1)c1ccco1,55*,7,nt
CCOC(=O)N1CCC(NC(=O)c2cccc3c2C(=O)N(Cc2cccnc2)C3)CC1,1,-6,nt
O=C(Nc1nc(-c2ccccc2)c(-c2ccccc2)o1)c1ccc(F)cc1,nt,14,nt
CCCCCn1c(=O)c(C(=O)NCc2ccncc2)c(O)c2ccccc21,83*,4,57*
CC(C)C1Cc2[nH]c(=O)c(C(=O)O)cc2CO1 (stereo not drawn),-10,-4,nt
SMILES,HIV RNase H inh-1,RmlC RmlD mix,HIV RNase H inh-2
COc1ccc(NC(=O)CSc2nnc(CNc3ccc(F)cc3)o2)c(OC)c1,1,-3,nt
N#Cc1c(NC(=O)CSc2ncnc3sccc23)oc(-c2ccco2)c1-c1ccco1,74*,2,19
CCC1CC2(C)NC(=O)c3c(sc4c3CC(C)(C)OC4)N2C1=O (stereo not drawn),79*,nt,60*
O=C(O)c1ccc(NS(=O)(=O)c2cc(Cl)ccc2Cl)cc1O,1,nt,nt
Cn1c(=O)[nH]c(=O)c2c1nc(N1CCCCC1)n2CCSc1ncccn1,-8,nt,nt
O=C(CC1C(=O)NCCN1C(=S)Nc1ccccc1)Nc1ccc2c(c1)OCCO2 (stereo not drawn),nt,-12,nt
CCCCOc1ccc(N2C(=O)CC(NCCc3ccc(S(N)(=O)=O)cc3)C2=O)cc1 (stereo not drawn),nt,-7,nt
CN(C(=O)Cn1c(=O)n(CCCCC(=O)NC2CCCC2)c(=O)c2ccccc21)C1CCCCC1,-9,nt,nt
C=CCn1c(-c2c[nH]c3ccccc23)n[nH]c1=S,57*,3,16
Cc1cnc(-c2nnc(N(C)C(=O)C3CCOC3)s2)cn1 (stereo not drawn),-2,nt,nt
CN(C)CCNC(=O)CN1C(=O)COc2ccc(C(C)(C)C)cc21,nt,3,nt
CCOC(=O)c1c(N)ssc1=S,85*,5,?
CCOc1ccc(-n2cc(C(=O)N3CCCCCC3)c3cc(OC)c(OC)cc3c2=O)cc1,-4,2,nt
CC1OC23CCCCC2C(C#N)(C(=N)O3)C1(C#N)C#N (stereo not drawn),nt,2,nt
c1ccc(Cn2nnc(-c3ccccc3)n2)cc1,nt,5,nt
O=C1CCCC(O)=C1C(C#Cc1ccccc1)C1=C(O)CCCC1=O,83*,-13,78*
Cc1c(CC(=O)O)c(=O)oc2cc(OCc3nn[nH]n3)ccc12,nt,29,nt
Cn1c(=O)n(-c2cccc(Cl)c2)c(=O)n1C,-11,-16,nt
CCN1CCN(c2ncnc3c2cnn3-c2ccc(Cl)cc2)CC1,-7,10,nt
Cc1nnc(SCc2ccc(Cl)cc2)n1CC1CCCO1 (stereo not drawn),-5,0,nt
CCOC(=O)N1CCC(N2C(=O)c3ccccc3C2Nc2ccc3c(c2)OCCO3)CC1 (stereo not drawn),6,-11,nt
Nc1c(C(=O)NCc2cccnc2)sc(=S)n1-c1ccccc1,60*,10,63*
O=C(CCN1C(=O)c2ccccc2C1=O)Nc1ccc(-c2nc3ccccc3o2)cc1,88*,nt,68*
c1ccc(Nc2nc3ccccc3[nH]2)nc1,80*,-9,31
CCOC(=O)N1CCN(C(=O)c2ccc3nc4ccsc4c(=O)n3c2)CC1,-9,nt,nt
SMILES,HIV RNase H inh-1,RmlC RmlD mix,HIV RNase H inh-2
COc1cc(-c2nnc3sc(-c4cccnc4)nn23)cc(OC)c1OC,76*,nt,93*
CC(C)C(c1nnnn1C1CCCCC1)N1CCc2ccccc21 (stereo not drawn),nt,9,nt
CCOc1ccc2c3c(c(=O)oc2c1OCC)CCCC3,nt,3,nt
Cc1cc(C)n(-c2nc3c(c(=O)[nH]c(=O)n3C)n2CC(O)COc2ccccc2C)n1 (stereo not drawn),-6,-12,nt
CCOC(=O)c1c(-c2ccccc2)csc1NC(=O)c1ccc(N2C(=O)CCC2=O)cc1,nt,20,nt
O=c1c2cc(N3CCOCC3)ccc2[nH]c(=S)n1Cc1ccc(Cl)cc1,nt,-21,nt
CCOC(=O)c1cn2c3c(c(F)c(F)c(F)c3c1=O)SC(N1CCCC1)=N2,-5,nt,nt
Cn1cnnc1SCC(=O)N1CCC(Cc2ccccc2)CC1,-5,8,nt
CCOC(=O)CSc1nnc(-c2ccccc2OC)o1,-8,9,nt
CC(C)Sc1nc2sc3c(c2c2nnc(SCC(=O)NCc4ccco4)n12)CCCC3,86*,-8,67*
O=C1C=Cc2ccccc2C1=O,95*,-34,67*
CCSc1nc2c(c(=O)[nH]c(=O)n2C)n1CC(O)COc1ccccc1C (stereo not drawn),76*,6,37
Cc1nc2cc(C(=O)N3CCC4(CC3)OCCO4)ccc2n1-c1cccc(F)c1,-15,-9,nt
CCOC(=O)c1sc(-c2ccccc2)cc1N,-8,-59,nt
CCC(C)S(=O)(=O)c1snnc1C (stereo not drawn),nt,-11,nt
Cc1ccc(S(=O)(=O)NCCCNC(=O)N2CCOCC2)cc1,-6,-6,nt
Nc1nc(NC(=O)c2cccc(S(=O)(=O)N3CCCCCC3)c2)nc(-c2ccccc2)n1,66*,6,9
Cc1cc(NC(=O)CSc2nc3sc4c(c3c(=O)n2C)CCCC4)no1,6,nt,nt
O=C(O)CCc1ccc(-c2cccs2)o1,89*,-87,22
C/C=C/Cn1c(N2CCCCCC2)nc2c1c(=O)[nH]c(=O)n2C,87*,nt,40
COc1ccccc1-c1coc2c(CN3CCN(C)CC3)c(O)ccc2c1=O,-6,16,nt
Cc1ccc(N2CCn3c2nc2c3c(=O)n(CCc3ccccc3)c(=O)n2C)cc1,64*,nt,46
CCOc1ccc(-c2nc(C)c(C(C)=O)n2O)cc1,nt,6,nt
CCCc1cc2c(cc1NC(=O)c1ccc(C)cc1)OCO2,nt,-7,nt

# Screening results deposited in PubChem BioAssay by several laboratories.
